Laboratory results taken from PubChem BioAssay (NCI).
The panel holds about 83,000 compounds, 20% with a hit somewhere; the sample as a whole holds those more often.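 Growth was measured after 48 h exposure to one concentration of compound in 96-well plates. Values under 10 count as active.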 Activity calls are given as the source filed them.

Experiments:
Experiment in all cases: NCI-60 one-dose screen, 48 h (100 = growth as untreated, 0 = no growth, -100 = all killed)
Settings in all cases: 10 µM unless noted
[1] = test system: SR leukemia
[2] = test system: OVCAR-8 ovarian
[3] = test system: OVCAR-5 ovarian
[4] = test system: SK-OV-3 ovarian
[5] = test system: IGROV1 ovarian
[6] = test system: OVCAR-3 ovarian
[7] = test system: NCI/ADR-RES ovarian
[8] = test system: RPMI-8226 leukemia
[9] = test system: OVCAR-4 ovarian
[10] = test system: HS 578T breast

Measured: growth

COC1=CC(c2ccc[nH]2)=N/C1=C\c1[nH]c(C)c(CCCn2cc(CCCCCCCCC[C@@H]3Cc4cc(O)ccc4C4CC[C@]5(C)[C@@H](O)CC[C@H]5C43)nn2)c1C (stereo partly drawn)
inactive: [1] 66.7% | [2] 70.4% | [3] 32% | [4] 84% | [5] 78.1% | [6] 63.2% | [7] 69.5%

O=C(Nc1ccc(F)c(Cl)c1)c1n[nH]c(=O)c2ccccc12
inactive: [8] 119% | [2] 95.4% | [3] 107% | [9] 96.1% | [4] 119% | [6] 94.6% | [10] 129% | [7] 112%
active: [5] 8.17%

NC(N)=NC(N)=Nc1ccccc1-c1ccccc1
inactive: [8] 112% | [2] 113% | [3] 110% | [9] 110% | [4] 123% | [5] 110% | [6] 117% | [10] 109% | [7] 117%

CC(=O)OC[Si](C)(C)c1ccccc1
inactive: [8] 110% | [2] 101% | [3] 108% | [9] 103% | [4] 103% | [5] 114% | [6] 112% | [10] 103% | [7] 112%

c1ccc([P+](CCC[P+](c2ccccc2)(c2ccccc2)c2ccccc2)(c2ccccc2)c2ccccc2)cc1
active: [8] 1.19%
inactive: [2] 70.6% | [3] 89.7% | [9] 66.7% | [4] 93.2% | [5] 59.1% | [6] 54.1% | [10] 94.8% | [7] 104%

CCN(CC)CCCC(C)N=c1cc(Nc2cc(=NC(C)CCCN(CC)CC)c3cc(OC)ccc3o2)oc2ccc(OC)cc12 (stereo not drawn)
active: [8] -38.3% | [2] -1.52% | [3] -28.3% | [9] -48.8% | [4] 7.55% | [5] -5.22% | [6] -20.8% | [7] 3.48%
inactive: [10] 27.5%

Cc1nc2sccn2c1-c1csc(Nc2ccccc2Cl)n1
inactive: [8] 38.9% | [2] 53% | [3] 54.9% | [9] 47.3% | [4] 75.9% | [5] 60.5% | [6] 47.7% | [10] 76.7% | [7] 21.6%

Cc1ccc(-c2csc3nc(C)c(CCCl)c(=O)n23)cc1
inactive: [8] 83.8% | [2] 103% | [3] 107% | [9] 82.1% | [4] 105% | [5] 78.8% | [6] 99.4% | [10] 83% | [7] 105%

CCN(CC)S(=O)(=O)c1ccc2[nH]c(=O)cc(C(=O)Nc3ccc(OC)cc3OC)c2c1
inactive: [8] 108% | [2] 109% | [3] 100% | [9] 115% | [4] 108% | [5] 34.4% | [6] 118% | [10] 103% | [7] 99.6%

O=C(COc1ccccc1)N1N=C(c2ccc(Cl)cc2)CC1c1c[nH]c2ccccc12 (stereo not drawn)
inactive: [1] 10.8% | [2] 70.4% | [3] 112% | [4] 81.4% | [5] 30.2% | [6] 77.9% | [10] 93.7% | [7] 83%

NC(=O)c1c(NC(=O)c2ccc(OCC3CCCO3)cc2)sc2c1CCCC2 (stereo not drawn)
inactive: [8] 83.7% | [2] 104% | [3] 101% | [9] 115% | [4] 119% | [6] 108% | [7] 97.1%
active: [5] -23.3% | [10] -24.5%

CC(Br)C(O)c1cc2c(cc1Br)OCO2 (stereo not drawn)
inactive: [8] 101% | [2] 109% | [3] 108% | [9] 105% | [4] 118% | [6] 109% | [10] 103% | [7] 105%

Cc1cc(Cl)ccc1OC(C)C(=O)Nc1nnc(C2CC2)s1 (stereo not drawn)
inactive: [8] 89.6% | [2] 111% | [3] 98.7% | [9] 104% | [4] 103% | [6] 110% | [7] 96.6%
active: [5] -51.7% | [10] -24.6%

COc1cc2nc(Cl)nc(NCCO)c2cc1OC
inactive: [8] 98.3% | [2] 98.3% | [3] 100% | [9] 102% | [4] 119% | [5] 108% | [6] 111% | [10] 104% | [7] 112%

O=C(c1ccccc1)C(Cl)C(Cl)c1ccccc1 (stereo not drawn)
active: [8] -5.33% | [2] -1.77% | [6] 2.77%
inactive: [3] 113% | [9] 41.2% | [4] 138% | [10] 83.7% | [7] 80.2%

COc1ccc(/C=C2\CCCC3=C2NC(C)=NC3c2ccc(OC)c(OC)c2)cc1OC (stereo not drawn)
active: [8] -25.8% | [2] 3.09% | [4] 6.97% | [6] 2.97%
inactive: [9] 21% | [5] 24.4% | [10] 59% | [7] 11.2%

NC(=O)c1ccc2c(c1)OCO2
inactive: [8] 106% | [2] 108% | [3] 113% | [9] 103% | [4] 130% | [6] 107% | [10] 98.7% | [7] 97%

Nc1cc2c(cc1N)-c1cc(N)c(N)cc1C2
inactive: [8] 95.9% | [2] 103% | [9] 108% | [4] 99.2% | [5] 97.6% | [6] 109% | [10] 94.3% | [7] 111%

CC1Cc2c(N(C)C)ncnc2N(C)c2ccc(Cl)cc21 (stereo not drawn)
active: [6] 5.13%
inactive: [8] 31.3% | [2] 45.9% | [3] 73.8% | [9] 49.7% | [4] 46.3% | [5] 57.5% | [7] 25.9%

CCC(=O)Oc1ccc2c(c1)CC[C@@H]1[C@@H]2CC[C@]2(C)C[C@H](OC(=O)CC)C[C@@H]12
inactive: [8] 67% | [2] 87.9% | [9] 79% | [4] 56% | [5] 77.6% | [6] 68.8% | [10] 59.7% | [7] 54.2%

Cc1nn(-c2ccc(Cl)cc2)c(=O)n1CCOc1ccccc1Cl
inactive: [8] 88.9% | [2] 92.7% | [9] 68.1% | [4] 92.9% | [5] 117% | [6] 121% | [10] 90.3% | [7] 89.9%

COC(=O)c1ccc(C)cc1
inactive: [8] 102% | [2] 103% | [3] 110% | [9] 105% | [4] 99.6% | [6] 106% | [10] 99.5% | [7] 106%

CN1C(=O)[C@H]2c3c1cccc3[C@@]13NC(=O)O[C@H]1[C@H](CCC3(C)C)C2(C)C
inactive: [8] 97% | [2] 96.1% | [3] 101% | [9] 99% | [4] 120% | [5] 107% | [6] 103% | [10] 89.1% | [7] 98.8%

O=C(CN1CCN(c2cc3c(cc2F)c(=O)c(C(=O)O)cn3C2CC2)CC1)Nc1ccc(C(=O)/C=C/c2ccccc2)cc1
active: [8] 2.45% | [2] 6.3%
inactive: [3] 82.6% | [9] 86.4% | [4] 93.6% | [5] 42.9% | [6] 54.9% | [10] 51.9% | [7] 93.5%

COc1ccc2c(c1)C=CC(C#N)N2C(=O)c1ccccc1 (stereo not drawn)
inactive: [8] 22% | [2] 15.4% | [3] 47.1% | [9] 25.4% | [4] 43.5% | [10] 14.9%
active: [6] -23.7% | [7] 6.62%

Cc1ccc(S(=O)(=O)N2CCC(C(=O)Nc3ccc(F)cc3F)CC2)cc1
active: [5] -38.5% | [10] -32.4%
inactive: [8] 86.5% | [2] 97.8% | [3] 98% | [9] 83.7% | [4] 92.3% | [6] 91.6% | [7] 95.4%

O=C(CCC(=O)OC1CCCC1)OC1CCCC1
inactive: [8] 95.1% | [2] 91.6% | [3] 98.7% | [9] 107% | [4] 110% | [5] 110% | [6] 102% | [7] 105%

Cc1cc2c(c(=O)o1)C(c1ccc(OC(=O)N3CCOCC3)cc1)C(C#N)=C(N)O2 (stereo not drawn)
inactive: [8] 109% | [3] 98.9% | [9] 109% | [4] 101% | [5] 107% | [6] 109% | [10] 116% | [7] 105%

C=CCOc1ccc(/C(O)=C2\C(=O)C(=O)N(c3nccs3)C2c2ccccc2F)cc1 (stereo not drawn)
active: [5] 3.7%
inactive: [8] 136% | [2] 102% | [9] 81.3% | [4] 109% | [6] 93.5% | [10] 104% | [7] 119%

COc1ccc(/C(=N/O)c2cc(F)c(F)c(OC)c2F)cc1O
inactive: [8] 22.1% | [2] 17.7% | [3] 52.1% | [9] 58.6% | [4] 17.3% | [5] 50.6% | [7] 17.4%
active: [6] -2.69%
